Reference: ChEMBL document CHEMBL3988442, “University of Dundee, Small-Polar-MMV Screening Library” (2021)
Hit rate of the full screen: of about 48,000 compounds, about 13,000 (27%) showed an effect of 50% or more. The list shows a part of the results.

test system: Wolbachia pipientis; assay: Anti-Wolbachia Cell-Based Screen; type: functional; set-up: scale not given: in the data most compounds retested in dose-response had high values; details: 5 µM

| Structure (SMILES) | Percent Effect |
| --- | --- |
| CC(C)N(C)C(=O)CSCc1ccc(S(=O)(=O)N(C)C)o1 | -4.323% |
| O=C(CC1CSc2nccc(=O)n21)NCc1ccco1 (stereo unspecified) | 9.661% |
| Cc1noc(C)c1CC(=O)NCC(C)N1CCOCC1 (stereo unspecified) | 8.973% |
| CN(C)C(Cn1ccnc1-c1nccn1C)c1ccccc1Cl (stereo unspecified) | -33.34% |
| CCc1noc(C)c1-c1nc(Cc2cccs2)nn1C1CCN(C)CC1 | -27.77% |
| COc1cccc(C(=O)N2CCCCC2CNC(N)=O)c1 (stereo unspecified) | 4.596% |
| OC[C@H]1CN(Cc2c(Cl)cncc2Cl)C[C@H]1CN1CCOCC1 | 11.24% |
| CNC(=O)c1cc2c(nc1NCC1CC1)CCNCC2 | 13.18% |
| CCc1ccc(CN2CCN(c3ncc(Cl)cn3)CC2)nc1 | -9.614% |
| COCCN1CCO[C@H]2CN(C(=O)c3cccs3)C[C@H]21.O=C(O)C(F)(F)F | -7.528% |
| COC(=O)c1sccc1S(=O)(=O)N1CCC(Oc2ncccc2Cl)CC1 | 25.07% |
| Cc1ccnc(C(NC(=O)c2oc(C)nc2C)C2CC2)n1 (stereo unspecified) | -17.11% |
| COC(=O)CC1CCN(C(=O)c2ccccc2-n2nnnc2C)CC1 | 87.7% |
| Cc1cc2c(=O)n3c(nc2s1)CCN(C(=O)c1cnn(C)c1C)CC3 | -11.91% |
| CC(C)COCC1CN(Cc2ccc3c(c2)OCO3)Cc2ncn(C)c21.O=C(O)C(F)(F)F.O=C(O)C(F)(F)F (stereo unspecified) | 29.31% |
| Cc1ccc(CNC(=O)CCN2CCOC(C(F)(F)F)C2)cc1 (stereo unspecified) | -2.283% |
| CCC(CNC(=O)NCc1cc[nH]n1)N1CCCC1 (stereo unspecified) | 2.082% |
| O=C(NCCOc1ccc(F)c(F)c1)NCc1cccc(CO)c1 | -4.638% |
| O=C1NCCN(Cc2ccccc2)C1CC(=O)N1CCc2n[nH]cc2C1 (stereo unspecified) | -21.59% |
| COc1ccccc1-c1cc(NC(=O)COCC2CC2)[nH]n1 | 4.73% |
| c1cnn(CC2CN(Cc3csc(-c4ccsc4)n3)CCO2)c1 (stereo unspecified) | -6.772% |
| CC(C)N1CCC(C(=O)N2CCC(C(O)c3nccn3C)CC2)CC1 (stereo unspecified) | 119.5% |

| Structure (SMILES) | Percent Effect |
| --- | --- |
| COCCN1CCO[C@@H]2CN(C(=O)COc3ccc(C)cc3)C[C@@H]2C1.O=C(O)C(F)(F)F | -10.88% |
| COC(=O)NCC(=O)NCC(C)(C)c1cccc(C(F)(F)F)c1 | -0.4386% |
| NCC1CCN(c2nc(C3CCCC3)nc3c2CCNCC3)C1 (stereo unspecified) | 9.164% |
| COc1cccc(OCC2CCCN(C(=O)c3cnc(C)nc3O)C2)c1 (stereo unspecified) | -22.18% |
| Cc1nc(C#N)c(N2CCC(c3nc(-c4ccc(F)cc4)no3)CC2)o1 | 10.17% |
| Cc1cnc(NCC(C)(C)N2CCN(C)CC2)nc1 | -0.3057% |
| Cc1c(CN2CC[C@@H](N3CCC(O)CC3)[C@H](O)C2)[nH]c2ccc(Cl)cc12 | 105.3% |
| CCOCC(=O)NC1(c2cccc(Br)c2)CC1 | -23.15% |
| Cc1noc(C)c1CC(=O)NCCc1cccs1 | 21.95% |
| CCOc1cccc(NS(=O)(=O)c2cc(C(=O)O)cs2)c1 | 19.91% |
| CCN(CC)Cc1cc(C(=O)N2CCC3(CCN(C)CC3)C2)c(C)o1 | 8.973% |
| Cc1cc2c(cc1Cl)C=CC1(CCN(CC(=O)N3CCCC3)CC1)O2 | 122.5% |
| COc1cccc(CC2(C(=O)O)CCN(c3ccc(Cl)cn3)CC2)c1 | -33.64% |
| CCOc1cccc(COC(=O)c2cc(C)on2)n1 | 106.6% |
| O=S(=O)(NCCSc1nccn1C1CC1)c1ccccc1 | 5.63% |
| CCN1Cc2cc(OC)ccc2N(CC(C)(C)O)CCC1=O | 102.5% |
| CN(C)C(=O)N1CCC2(CC1)CN(CC1CC1)CC21CCNC1=O.O=C(O)C(F)(F)F (stereo unspecified) | -46.87% |
| Cc1cnn(CC2CCCCN2C(=O)c2ccc(C#N)c(C)n2)c1 (stereo unspecified) | 2.901% |
| C=C(C)COc1cccc(CN(CC)Cc2noc(C)n2)c1 | -43.03% |
| CC(C)c1ncc(CN2CCC(c3n[nH]cc3C(=O)N(C)C)C2)cn1 (stereo unspecified) | 128.3% |
| CCc1nccn1CCC(=O)N1CCCC1c1cncc(NC)n1 (stereo unspecified) | 72.9% |
| CCOc1ccc(CN(C)C(=O)NC(C)c2nncn2C)cc1 (stereo unspecified) | -12.44% |

| Structure (SMILES) | Percent Effect |
| --- | --- |
| O=C(CCCn1cncn1)N1CCC2(CCCNC2=O)C1 (stereo unspecified) | -3.772% |
| CC(C)CO[C@H]1CN(S(=O)(=O)c2cn(C)cn2)[C@@H]2CCCO[C@H]12.O=C(O)C(F)(F)F | -4.682% |
| CCn1ccnc1CN1CCOC(CNc2cccnn2)C1 (stereo unspecified) | 10.18% |
| CC(C)(C)OCCN1CCCC1c1nc(Cc2ccc(F)cc2)no1 (stereo unspecified) | 28.24% |
| CCN1C(=O)C[C@@H]2[C@@H]1CCN2S(=O)(=O)c1ccccc1 | -17.79% |
| Cc1ccc(N2C[C@H]3CCC[C@@]3(COc3cccnc3)C2)nn1.O=C(O)C(F)(F)F.O=C(O)C(F)(F)F | -0.008691% |
| COC(=O)c1cccc(S(=O)(=O)NC(=O)COC2CCCCC2)c1 | 108.7% |
| CC(=O)NCC(=O)N1Cc2nccn2CC(CN2CCCC2=O)C1 (stereo unspecified) | 14.08% |
| CN(C)C(=O)COc1ccccc1CN1CCOC2(CCCC2)C1 | 35.78% |
| COc1ccc(NC(=O)C2OC(c3cccs3)=NN2C(C)=O)cc1 (stereo unspecified) | 116.4% |
| CN1CC(=O)N(c2ccccc2)CC12CCN(C(=O)c1cnccn1)C2.O=C(O)C(F)(F)F (stereo unspecified) | 102.5% |
| O=C1CCC(c2nc(C3CCN(C(=O)Cc4cccs4)CC3)no2)N1 (stereo unspecified) | 131.4% |
| Cc1ccccc1CSCCn1nc2ccccn2c1=O | 8.414% |
| O=C(NCCOc1ccccc1)C1NCCc2[nH]cnc21 (stereo unspecified) | 9.443% |
| CSc1ccc(CNC2(c3ccc(F)cc3)CCOCC2)cc1 | -10.48% |
| COCC1Cn2nnc(-c3cnn(C)c3)c2CN1Cc1ccoc1.O=C(O)C(F)(F)F (stereo unspecified) | 100.4% |
| CSC1=Nc2c(cnn2-c2ccc(C)cc2)C2=NCCCN12 | 111.5% |
| CCc1cc(NCCS(=O)(=O)N(C)C)nc(N2CCOCC2)n1 | 7.02% |
| N#Cc1ccc(Cl)cc1NCC1CCOC1 (stereo unspecified) | 108.5% |
| Cc1nc2c(c(NCc3cnc4c(c3)CCC4)n1)CNC2 | 90.56% |
| COC(C)(C)C(=O)N1CCC(c2cc(CN(C)C)n(C)n2)CC1.Cl | 119.7% |
| CC(O)c1cccc(-n2c(CCC(=O)O)nc3ccccc32)c1 (stereo unspecified) | 17.57% |

| Structure (SMILES) | Percent Effect |
| --- | --- |
| CN1CCC(N(C)C[C@H]2CC[C@@H](Cc3cccc(O)c3)O2)CC1 | -5.981% |
| N#Cc1ccc(NCc2cccnc2N2CCC(C(N)=O)CC2)cn1 | 11.59% |
| C[C@]1(O)CCN(Cc2cncs2)C[C@@H]1Oc1cccc(F)c1 | 4.149% |
| COCCN1CCN(Cc2nccs2)[C@H]2CS(=O)(=O)C[C@H]21 | -12.76% |
| CC(=O)N1Cc2nccn2CC(CNC(=O)c2ccnnc2)C1 (stereo unspecified) | -11.54% |
| CC(C)C1CN(C(=O)c2ccncc2)CCS1 (stereo unspecified) | -8.547% |
| O=C(Nc1ccc(F)cc1)C1CSCN1 (stereo unspecified) | 136.1% |
| Cc1cc(C)c2nc(C)c(C(=O)N3CCC(N4CCCC4)CC3)cc2c1 | 84.44% |
| Cc1ccc(C(=O)N2CC3(CCCCC3)c3cc(C(=O)O)ccc32)cn1.O=C(O)C(F)(F)F | -4.08% |
| Cn1nccc1C(=O)N1CCOC(Cc2cccc(C(F)(F)F)c2)C1 (stereo unspecified) | -3.764% |
| CS(=O)(=O)NC[C@H]1Cn2c(-c3ccc(Cl)cc3)cnc2CO1 | -25.96% |
| COc1cc(CNc2nc3c(c(=O)[nH]2)CCNC3)cc(OC)c1OC | -8.828% |
| CCSc1ccc(NC(=O)NC(C)c2c(C)noc2C)cn1 (stereo unspecified) | -11.22% |
| CCc1nc(C2CCCN(C(=O)C(C)(C)NS(C)(=O)=O)C2)no1 (stereo unspecified) | 113.6% |
| Cc1cnn(CC2CN(CC(=O)N(C)Cc3ccsc3)CCO2)c1 (stereo unspecified) | 117% |
| Cc1nc(N2CCC(C(O)c3nccn3C)CC2)c2sccc2n1 (stereo unspecified) | -1.351% |
| Cc1nc(C2CCN(C(=O)c3ccn(C)n3)CC2)c2sccn12 | 109.4% |
| CN(C)C(=O)CN1CCO[C@H]2CN(Cc3ccoc3)C[C@H]21 | 95.5% |
| CCc1nc2ccccc2c(=O)n1CC1(O)CCN(C(=O)C2CC2)CC1.Cl | 111.9% |
| Nc1ncc2c(n1)CN(C1CCCC1)C2=O | -0.5678% |
| COc1cc(CCC(=O)NCC2CCCN2C)ccc1OCC(F)(F)F (stereo unspecified) | -0.8695% |
| Cn1cnnc1C1CCCN(C(=O)c2cc(Cl)cc(Cl)c2)C1 (stereo unspecified) | 113.5% |

| Structure (SMILES) | Percent Effect |
| --- | --- |
| O=C1NCCCCC1Sc1nnc(-c2cccnc2)n1C1CC1 (stereo unspecified) | -7.436% |
| CN(Cc1ccco1)Cc1ccccc1CNC(=O)c1c[nH]nn1 | 2.895% |
| CC(=O)c1c(C)nn(CC(=O)Nc2ccc(F)cc2)c1C | 6.274% |
| CC(NC(=O)N1CCc2sccc2C1)c1nncn1C (stereo unspecified) | 8.221% |
| CCNC(=O)N1CCCCC1CCO (stereo unspecified) | -12.11% |
| CCc1nc(CC(=O)N2CCn3c(nnc3C(C)C)C2)cs1 | 3.887% |
| O=C(c1cc(C2CC2)[nH]n1)N1CCN(c2nccs2)CC1 | -6.646% |
| CCc1noc(CC)c1CC(=O)N1CCC(C(=O)NC(C)C)CC1 | -12.02% |
| Cc1cc(N[C@H]2CCCN(Cc3ccccc3)C2)n2nc(C)cc2n1 | -7.34% |
| Br.Cn1nccc1CN1CCOC(c2cccc(-c3cncnc3)n2)C1 (stereo unspecified) | 91.95% |
| CCS(=O)(=O)N1CCN(C(=O)C(C)C)CC2(CC(=O)N(C)C2)C1 (stereo unspecified) | -2.529% |
| COCCN1CCC(CN(CC2CCCO2)C(=O)Cn2cccn2)CC1 (stereo unspecified) | 105.2% |
| CCOc1cccc(C2CC(=O)NCc3nc(N4CCCC4)sc32)c1 (stereo unspecified) | -6.785% |
| COc1ccnc(N2CCCN(c3nc(C4CC4)ns3)CC2)n1 | 2.276% |
| COCCN(C)C(=O)Nc1cc2c(cc1SC)OCCO2 | -4.661% |
| CCn1cc2c(n1)C(COCC1CC1)CN(c1ccc(C)nn1)C2 (stereo unspecified) | 10.52% |
| Cc1c(C(=O)NC2CCCOc3cc(Cl)ccc32)cnn1C (stereo unspecified) | 96.08% |
| CS(=O)(=O)NCc1cc(-c2cc(F)cc(F)c2)nc(N2CCOCC2)n1 | 112.2% |
